BCR signal inh – qHTS Assay to Find Inhibitors of Chronic Active B-Cell Receptor Signaling | ABC-DLBCL IkBa-CBG/CBR reporter, luminescence ratio, 4 h | Potency, µM (titrated, usually from 46.1 µM), for the others: at the highest dose activity change, negative = inhibition, hits mostly inhibitors | 0.05% of 340,000 active; active = well fitted inhibition curve with a large enough effect in the signal ratio, with a control signal flat, not every such curve was filed as active; inconclusive = small, poorly fitted or top-dose-only effect, or effect the other way, or a change in a side signal; the % refers to the signal ratio;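 note: potency is the fitted concentration of half-maximal effect; plate controls were basal doxycycline-induced cells for no effect and cells given 10 µM MG132 for full effect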
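Doxycycline induced both beetle luciferases in TMD8 lymphoma cells; IKK-driven degradation limits the IkappaBalpha-fused green signal, while red luminescence normalises for cell number and nonspecific effects. Compounds tested up to 46 uM, 4 hrs.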
D1 agonist – Allosteric Agonists of the Human D1 Dopamine Receptor: qHTS. D(1A) dopamine receptor (Homo sapiens), P21728. HEK293 T-REx D1 cells, calcium flux, agonist mode. activation, % at 2 µM. 1% of 360,000 active. AID 504660, 2011; in the data active = activation above about 30%; note: 0% is about no effect
Target sequence (P21728 whole entry, looked up): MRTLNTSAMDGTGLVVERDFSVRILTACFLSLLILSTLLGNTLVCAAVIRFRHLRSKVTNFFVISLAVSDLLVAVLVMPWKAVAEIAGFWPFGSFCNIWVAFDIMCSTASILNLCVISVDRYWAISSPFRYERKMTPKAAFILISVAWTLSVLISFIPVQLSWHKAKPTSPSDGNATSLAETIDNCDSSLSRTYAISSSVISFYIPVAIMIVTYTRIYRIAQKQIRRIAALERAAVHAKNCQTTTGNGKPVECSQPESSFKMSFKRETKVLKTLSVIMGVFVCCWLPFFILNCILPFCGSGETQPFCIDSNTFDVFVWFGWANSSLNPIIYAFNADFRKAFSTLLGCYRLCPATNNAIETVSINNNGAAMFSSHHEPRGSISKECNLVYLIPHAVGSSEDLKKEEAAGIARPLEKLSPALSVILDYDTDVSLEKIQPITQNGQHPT
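Agonism was scored from calcium flux recorded over 180 s (1 read/s) after pintool compound addition, following a 10-cycle baseline. Cells were inducible force-coupled HEK293 TREx D1, plated overnight at 30 C and loaded with no-wash calcium dye.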
D1 antag – Antagonist of Human D 1 Dopamine Receptor: qHTS; HEK293 TREx D1 cells, calcium flux, dopamine EC80; stronger effect = lower value; D(1A) dopamine receptor (Homo sapiens), P21728; activity change, negative = inhibition, % at 10 µM; AID 504652, 2011; 3.2% of 360,000 active; in the data active = activity change below about -30%; note: % is set by controls: 0 for no effect and ±100 for the full control effect
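After overnight tetracycline induction at 30 C, force-coupled D1 HEK293 cells took up a no-wash calcium dye at room temperature. Compounds were added and monitored 180 s, and the response to EC80 dopamine was then recorded.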
D1 PAM – Potentiators of Human D1 Dopamine Receptor: qHTS | D(1A) dopamine receptor (Homo sapiens), P21728 | HEK293 TREx D1 cells, calcium flux, dopamine EC20 potentiation | potentiation, % at 10 µM | 0.036% of 360,000 active; in the data active = potentiation above about 30%; note: 0% is about no effect
DRD3 agonist – qHTS of D3 Dopamine Receptor Agonist: qHTS; max activation, %; D(3) dopamine receptor (Homo sapiens), P35462; 0.58% of 410,000 active; D3R DiscoveRx beta-arrestin cells, luminescence, 90 min; AID 652048, 2013; in the data active = max activation above about 30%; note: 0% is about no effect
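Agonist mode: compounds and dopamine controls were applied to plated cells for 90 min at 37 degrees C after an overnight attachment at 1500 cells/well. Luminescent read-out followed 30 - 60 minutes at room temperature with DiscoveRx detection reagent.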
D3 antag – qHTS of D3 Dopamine Receptor Antagonist: qHTS | D(3) dopamine receptor (Homo sapiens), P35462 | AID 652054, 2013 | max response, negative = inhibition, % | 2.5% of 360,000 active | D3R cells, DiscoveRx beta-arrestin luminescence, antagonist mode; stronger effect = lower value; in the data active = max response below about -50%; inconclusive = no clear call, values can overlap the other calls; note: % is set by controls: 0 for no effect and ±100 for the full control effect
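Cells expressing the human receptor were seeded at 1500 cells/well, incubated overnight at 37 degrees C in 5% CO2, then exposed to library compounds with dopamine controls for 90 minutes at 37 degrees C before luminescent detection.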
Active calls of the source: *; ? = inconclusive; / = no result given; ! = a repeat was not active. Rows were chosen to be rich in hits. Some 6% of all compounds tested hit in one or more screens of this group.

SMILES	BCR signal inh	D1 agonist	D1 antag	D1 PAM	DRD3 agonist	D3 antag
Cc1cc(C)c(NC(=O)Cn2c(=O)n(-c3cccc(C(F)(F)F)c3)c(=O)c3c(C)c(C)sc32)c(C)c1	/	2.6	0.9	0.9	-5.9	/
O=C(Cc1cccs1)NC1CC(=O)N(c2ccc(F)cc2)C1 (configuration not stated)	6.2%	0.3	/	-1.6	-6.1	/
CCCn1cc(SCC(=O)Nc2ccc3c(c2)OCO3)c2ccccc21	2.2%	-1.1	-15.1	-0.5	3.7	1.4
COC(=O)/C(=C\c1ccc([N+](=O)[O-])o1)NC(=O)c1ccccc1	11.3%	0.3	-20.0	5.3	2.0	-18.1
Cc1ccc(NC(=O)N2CCCC(c3ccccc3)C2)cc1 (configuration not stated)	-2.9%	0.9	3.6	-0.1	34.0*	12.5
Cc1sc(-n2cccc2)c(C(C)NC(=O)Nc2ccccc2Cl)c1C (configuration not stated)	/	1.8	-3.3	-6.7	-4.1	/
CN(Cc1nc2ccccc2c(=O)[nH]1)C(=O)c1cccc(S(=O)(=O)N2CCCCCC2)c1	-1.6%	-0.5	3.8	-4.2	2.2	12.0
CC1(Oc2cccc(C#N)c2)CCN(Cc2ccc(-c3ccccn3)cc2)C1 (configuration not stated)	/	/	/	/	-6.1	-12.0
Cn1c(=O)c2c(n3cnnc13)-c1ccccc1CC21CCCC1	8.2%	2.3	4.4	-2.8	2.5	-56.4*
O=C(NNc1cc(N2CCOCC2)nc(N2CCOCC2)n1)c1ccc(Cl)c(Cl)c1	-5.4%	0.2	9.5	0.9	0.7	-8.6
COCCN(C(=O)CSc1nnc(Nc2ccc(C)cc2)s1)c1c(N)n(CC(C)C)c(=O)[nH]c1=O	-1.6%	2.3	-5.9	36.2*	-3.0	3.0
NC(Cc1ccc(C(F)(F)F)cc1)c1csc(Nc2ccc(C(=O)c3ccccc3)cc2)n1 (configuration not stated)	/	/	/	/	7.2	102.6
Cc1ccc(CNC(=O)CN(C2CCCCC2)S(C)(=O)=O)cc1	-3.3%	-1.9	10.0	-8.6	-8.5	8.6
O=C(COCc1cc(-c2ccco2)on1)Nc1ccc(OC(F)(F)F)cc1	/	-2.1	4.2	2.8	-10.2	/
COc1ccc(/C=C/C(=O)OCCC(C)C)cc1	/	/	/	/	-1.8	/
CCCC[n+]1ccn(-c2nc3ccccc3nc2[N-]S(=O)(=O)c2ccc(Cl)cc2)c1	9.1%	6.4	-39.8*	12.7	8.5	14.4
CCNC(=O)N1CCN(CCCC(c2ccc(F)cc2)c2ccc(F)cc2)CC1	?	21.4	-72.8*	-4.1	-87.8	-114.1*
COC(=O)c1cc(O)c(O)c(O)c1	1.1%	-2.7	-11.8	-1.8	34.5*	-1.4
COc1ccc(NC(=O)Nc2ccc(F)c(Cl)c2)cc1	?	22.0	-49.0*	-8.7	1.8	2.6
Nc1c(-c2ccc(Cl)cc2)nnn1-c1ccccc1	?	-0.7	-50.4*	-7.3	1.0	-15.8
Cc1cc([N+](=O)[O-])ccc1-c1ccc(/C=N/NC(=O)c2ccc(Br)o2)o1	-12.5%	14.0	4.8	-3.2	-2.3	-53.8*
C=C1[C@H](CO)[C@@H](O)C[C@@H]1n1cnc2c(=O)[nH]c(N)nc21	/	/	/	/	-10.7	/
COc1cc(SC)ccc1C(=O)OCC(=O)NC1CCCC1	1.4%	2.3	-11.5	-8.5	-2.7	-3.6
O=[N+]([O-])c1cccc(SSc2cccc([N+](=O)[O-])c2)c1	/	/	/	/	-28.2	-68.9*
CCC(Sc1nc(-c2ccc(F)cc2)nc2c1Cc1c(CO)cnc(C)c1O2)C(=O)Nc1ccc(F)cc1 (configuration not stated)	/	-0.5	-6.8	0.7	8.1	/
SMILES	BCR signal inh	D1 agonist	D1 antag	D1 PAM	DRD3 agonist	D3 antag
CN(CC(=O)NCc1cccs1)S(=O)(=O)c1cccc2cccnc12	-12.6%	0.5	7.5	/	-9.5	0.0
Cc1onc(-c2c(Cl)cccc2Cl)c1C(=O)N1CCCc2ccccc21	?	139.0*	18.2	1.0	21.4	-16.8
CC1CCc2c(sc3nnn(CC(=O)Nc4c(C(C)C)cccc4C(C)C)c(=O)c23)C1 (configuration not stated)	/	1.7	-13.6	-4.5	-7.7	/
COc1ccc(-n2ncc3c(Nc4cccc(C)c4)ncnc32)cc1	?	0.2	-0.8	5.5	-1.4	3.2
COC(=O)[C@H](CCSC)NC(=O)Cn1ccc(NC(=O)OCc2ccccc2)nc1=O	?	1.4	19.9	-1.9	-2.5	1.8
N#Cc1sc2nc(-c3ccccc3)cc(-c3ccco3)c2c1N	-10.8%	12.5	2.4	-5.6	1.1	19.7
COC(=O)c1[nH]c2ccc(Cl)cc2c1NC(=O)CCN1CCOCC1	-0.4%	0.9	-37.8*	-6.0	5.5	0.0
COc1ccc(C)cc1-n1nnnc1SCC(=O)NC(=O)NCc1ccco1	3.0%	2.1	-36.6*	-2.1	14.7	16.9
CC1(C)C(=O)OC(c2ccc([N+](=O)[O-])cc2)C(C)(C)C1=O (configuration not stated)	-0.7%	6.8	-31.6*	-0.5	1.4	-2.2
COC(=O)CSc1ncnc2scc(-c3ccccc3)c12	-7.9%	9.1	-2.8	-8.3	3.9	14.3
N#Cc1cccc(NC(=O)c2cc(C3CCCCN3C(=O)CCCc3ccccc3)on2)c1 (configuration not stated)	/	/	/	/	-8.3	1.0
Cc1ccc(NC2=C/C(=N/S(=O)(=O)c3cccs3)c3ccccc3C2=O)cc1	?	-2.1	4.4	-2.4	-11.6	-71.6*
Cc1ccc(C(=O)N(C)c2nnc(-c3ccncc3)s2)cc1	?	10.1	-30.5*	-4.7	3.7	-14.8
Cn1c(SCC(=O)c2cc(Cl)c(Cl)s2)nnc1-c1ccco1	6.1%	-0.6	-68.2*	-0.7	2.0	10.9
Cc1cccc(-n2nnc(-c3nc(-c4cccs4)no3)c2N)c1C	/	2.8	-4.3	0.9	4.2	/
Nc1cc(=O)[nH]c2nnc(SCC(=O)Nc3cccc4ccccc34)n12	8.5%	-0.4	-45.3*	2.6	6.7	2.8
COC(=O)c1c(-c2ccc(Cl)cc2)noc1N1CCN(c2ccc(OC)cc2)CC1	/	-1.3	2.7	-2.6	69.1*	/
CC1(C)CC(NC(=O)Cc2ccccc2)CC(C)(C)N1	1.1%	0.1	10.8	-25.2	-3.6	-23.9
N#CC(C#N)=C(N)/C(C#N)=C/c1cc(O)c(O)c(O)c1	25.1%	30.3*	-20.2	2.4	6.6	1.1
O=C(CC1C(=O)N(c2ccccc2)C(=O)N1Cc1ccc2c(c1)OCO2)Nc1ccccc1 (configuration not stated)	/	-1.0	-9.8	-3.5	4.8	/
CCOC(=O)N1CCN(C(=O)CN(Cc2ccc(Cl)cc2)S(=O)(=O)c2ccccc2)CC1	-0.3%	3.0	-39.0*	-0.6	2.5	19.3

Source: PubChem
